{"source": "PubChem BioAssay AID651813", "about": "(National Center for Advancing Translational Sciences (NCATS), 2012)", "note": "Screen size: about 2,100 compounds; about 1,100 (52%) were called active. About 27% were inconclusive and are not listed. Calls follow the shape of the dose curve; as a rule, active = well fitted inhibition curve with a large enough effect; inconclusive = small, poorly fitted or top-dose-only effect; inactive = no such curve, though single readings can be large or run the other way. So high a share suggests a set chosen from earlier hits. The list shows a part of the results. Potency is read from the fitted curve at half-maximal effect.", "data": [{"molecular_target": "DNA dC->dU-editing enzyme APOBEC-3G (Homo sapiens) (UniProt Q9HC16)", "sequence (Q9HC16 whole entry, looked up)": "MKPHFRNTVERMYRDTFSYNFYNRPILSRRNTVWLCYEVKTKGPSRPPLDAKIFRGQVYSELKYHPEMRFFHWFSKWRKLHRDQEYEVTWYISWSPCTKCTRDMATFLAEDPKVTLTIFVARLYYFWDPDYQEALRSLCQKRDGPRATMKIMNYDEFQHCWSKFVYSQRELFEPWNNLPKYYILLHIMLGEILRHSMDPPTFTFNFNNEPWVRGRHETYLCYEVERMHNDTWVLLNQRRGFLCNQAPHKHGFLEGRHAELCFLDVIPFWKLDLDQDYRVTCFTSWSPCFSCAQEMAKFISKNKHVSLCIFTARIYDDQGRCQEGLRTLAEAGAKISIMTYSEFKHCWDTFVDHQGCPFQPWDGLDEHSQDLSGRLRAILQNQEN", "assay": "qHTS for inhibitors of Vif-A3G interactions: Cherry picks counterscreen;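 also: hits raise yellow fluorescence by blocking Vif-driven A3G-eYFP degradation; nearly all actives have a fitted effect of over 70% in size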;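 as to max response: max response given as percent of control signal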", "conditions": "HeLa A3G-eYFP + Vif (tagged APOBEC3G with the HIV-1 protein that degrades it), eYFP fluorescence, 24 h", "outline": "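HeLa cells stably expressing A3G-eYFP and Vif were treated for 24 h at 37 deg C with compounds at several concentrations; yellow fluorescence (Ex 488 nm, Em 500-530 nm) read by Acumen Explorer, MG132 as positive control.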", "values": [{"smiles": "COc1ccc(-n2c(O)c(/C=N/NS(=O)(=O)c3cccc([N+](=O)[O-])c3)c3ccccc3c2=O)cc1OC", "Potency": "12.5 µM (active)"}, {"smiles": "CCN(Cc1ccccc1)c1ccc(/C=C/c2nccc3ccccc23)cc1", "Potency": "13 µM (active)"}, {"smiles": "COc1cccc(/C=N/NC(=O)c2[nH]nc3c2CCc2ccccc2-3)c1", "Potency": "5.59 µM (active)"}, {"smiles": "CCN(CC)c1ccc(/C=C/c2ccncc2)cc1", "Potency": "4.61 µM (active)"}, {"smiles": "Brc1ccc2c(c1)C(c1cccnc1)=NNC(c1cccs1)=N2", "Potency": "8.86 µM (active)"}, {"smiles": "COc1cccc(C(=O)N/N=C/C(Br)=C/c2ccccc2)c1", "Potency": "2.23 µM (active)"}, {"smiles": "CCN(CC)C(=O)c1sc2nc(-c3cccs3)cc(-c3ccc(Cl)cc3)c2c1N", "Potency": "15.8 µM (active)"}, {"smiles": "O=C(/C=C/c1ccc(Cl)cc1)c1ccc([N+](=O)[O-])o1", "Potency": "12.5 µM (active)"}, {"smiles": "COc1ccc(OC)c(Nc2ncnc3c2cnn3-c2cccc(Cl)c2)c1", "Potency": "7.31 µM (active)"}, {"smiles": "CN(C)c1ccc(/C=C/c2cnnc3ccccc23)cc1", "Potency": "20.6 µM (active)"}, {"smiles": "C/C(=N/NC(N)=S)c1ccc(Br)s1", "max response": "13.4% (inactive)"}, {"smiles": "CCCc1nc2c(C)cc(Br)cn2c1Cc1ccccc1", "max response": "-5.65% (inactive)"}, {"smiles": "Nc1nc(SCc2ccc(Cl)cc2Cl)nc2nc3c(cc12)CCCC3", "Potency": "23.1 µM (active)"}, {"smiles": "COc1ccc(-c2c(C#N)c(N)nc(Sc3ccc(Cl)cc3)c2C#N)cc1", "max response": "-11.5% (inactive)"}, {"smiles": "C=CCN=c1scc(-c2ccc(F)cc2)n1/N=C/c1ccccn1", "max response": "-11.2% (inactive)"}, {"smiles": "CCC[N+](C)(C)c1ccc(/C=C/c2ccncc2)cc1", "Potency": "16.4 µM (active)"}, {"smiles": "Cc1ccc(-c2ccc(/C=N/NC(N)=S)o2)cc1", "max response": "-14.5% (inactive)"}, {"smiles": "CC(=O)N1CCc2nc3sc(C(=O)c4ccc(F)cc4)c(N)c3c(C(F)(F)F)c2C1", "Potency": "18.4 µM (active)"}, {"smiles": "CN(C)S(=O)(=O)c1ccc2c(c1)/C(=C/c1cc3c([nH]1)CCCC3)C(=O)N2", "Potency": "2.8 µM (active)"}, {"smiles": "Cc1ccc(NC(=O)/C=C/c2ccc([N+](=O)[O-])s2)cc1", "Potency": "5.17 µM (active)"}, {"smiles": "c1cncc(-c2nc(NCc3cccs3)c3ccccc3n2)c1", "max response": "-5.92% (inactive)"}, {"smiles": "O=C(O)c1ccc(-c2ccc(/C=N/Nc3ccc([N+](=O)[O-])cc3)o2)cc1", "Potency": "15.8 µM (active)"}, {"smiles": "Cc1ccc(-c2cc(-c3ccco3)c3c(N)c(C(=O)NN)oc3n2)cc1", "Potency": "23.1 µM (active)"}, {"smiles": "CN(C)c1ccc(/C=C2\\NC(=S)N(Cc3ccccc3)C2=O)cc1", "Potency": "2.5 µM (active)"}, {"smiles": "COc1ccc(Nc2nc3cc(C)ccc3cc2C#N)c(OC)c1", "Potency": "1.58 µM (active)"}, {"smiles": "CC1=Nc2ccc(C)cc2/C1=C/c1c(N)n2oc(C)cc2nc1=O", "Potency": "16.4 µM (active)"}, {"smiles": "COc1ccc(-c2cc3ccccc3oc2=O)cc1NC(=S)NC(=O)c1ccc2c(c1)OCCO2", "max response": "-2.77% (inactive)"}, {"smiles": "O=C(O)CCCN1C(=O)/C(=C\\C(Cl)=C\\c2ccccc2)SC1=S", "Potency": "5.59 µM (active)"}, {"smiles": "CCC1=Nc2cc(C(=O)NCc3cccnc3)ccc2Sc2ccc(C)cc21", "Potency": "12.5 µM (active)"}, {"smiles": "CN(C)S(=O)(=O)c1ccc(N2CCCC2)c(C(=O)N2CCN(S(=O)(=O)c3ccc(F)c(F)c3)CC2)c1", "max response": "9.68% (inactive)"}, {"smiles": "COC(=O)c1cc(Nc2nc3ccccc3nc2NS(=O)(=O)c2ccc(C)cc2)ccc1Cl", "max response": "-22.7% (inactive)"}, {"smiles": "Cc1ccc(S(=O)c2ccc([N+](=O)[O-])c3nonc23)cc1", "note": "(stereo unspecified)", "max response": "28.3% (inactive)"}, {"smiles": "O=C(NC1CC1)c1cccc2c1C(=O)c1ccc(N3CCC(Cc4ccccc4)CC3)cc1S2(=O)=O", "Potency": "20.6 µM (active)"}, {"smiles": "CC(=O)Nc1sc2c(c1-c1nc3ccccc3s1)CCN(C(C)C)C2", "Potency": "18.4 µM (active)"}, {"smiles": "CN(C)c1ccc(/C=C2\\Oc3ccc(C#Cc4cccc(N)c4)cc3C2=O)cc1", "Potency": "17.7 µM (active)"}, {"smiles": "COc1cccc(N2CC(O)=C(c3nc4ccccc4c(=O)[nH]3)C2=N)c1", "Potency": "2.23 µM (active)"}, {"smiles": "C=CCn1c(SCc2c(C)noc2C)nc2cc(C(=O)O)ccc2c1=O", "Potency": "17.7 µM (active)"}, {"smiles": "CCOc1cc(C(=O)NN=C2CCCC2)cc(OCC)c1OCC", "max response": "-1.27% (inactive)"}, {"smiles": "CC(=O)c1cccc(-c2ccnc3c2CC(C(=O)NCC2CCOCC2)O3)c1", "note": "(stereo unspecified)", "Potency": "5.59 µM (active)"}, {"smiles": "CN(C)C=Nc1c(Br)cc(Br)c2nonc12", "Potency": "4.61 µM (active)"}, {"smiles": "COc1ccc(S(=O)(=O)N2CCN(C(=O)c3ccc([N+](=O)[O-])o3)CC2)cc1", "max response": "-0.426% (inactive)"}, {"smiles": "COc1ccccc1-c1cc(C(=O)NN)[nH]n1", "max response": "14.5% (inactive)"}, {"smiles": "CC[n+]1ccc(/C=C/c2c[nH]c3ccccc23)cc1", "Potency": "9.2 µM (active)"}, {"smiles": "CCCCOc1ccc(-c2cc(C(F)(F)F)c(C#N)c(SCC(=O)O)n2)cc1", "Potency": "23.1 µM (active)"}, {"smiles": "CCOc1cc(-c2nnc(SCC(=O)NCc3ccccc3)nc2-c2ccc(OC)c(OCC)c2)ccc1OC", "Potency": "2.31 µM (active)"}, {"smiles": "N#CC1=C(N)Oc2cc(N)ccc2C1c1ccccc1F", "note": "(stereo unspecified)", "Potency": "9.94 µM (active)"}, {"smiles": "CC(C)OC(=O)c1ccc(NCc2cc(O)ccc2O)cc1Cl", "max response": "-19.4% (inactive)"}, {"smiles": "N#Cc1c(C(F)(F)F)cc(-c2cccs2)nc1SCC(=O)Nc1cccc(Cl)c1", "max response": "-23.7% (inactive)"}, {"smiles": "COc1cc(/C=C(/C#N)c2nc3ccccc3[nH]2)ccc1OC(=O)c1ccco1", "max response": "51.6% (inactive)"}, {"smiles": "Cc1cc(/C=C2\\SC(=S)N(C)C2=O)c(C)n1-c1ccccc1O", "Potency": "18.4 µM (active)"}, {"smiles": "CC(=O)Oc1c(-c2ccc(Br)o2)oc2ccccc2c1=O", "max response": "-10.4% (inactive)"}, {"smiles": "Cc1nc(NC(=O)/C=C/c2ccco2)sc1C", "Potency": "6.27 µM (active)"}, {"smiles": "O=C1CC(c2ccccc2F)c2cc3c(cc2N1)CCC3", "note": "(stereo unspecified)", "Potency": "2.8 µM (active)"}, {"smiles": "O=C(Nc1ccccc1OC(=O)c1ccccc1)c1ccccc1", "Potency": "17.7 µM (active)"}, {"smiles": "COc1ccc2nc(Nc3nc(CSc4ccc(C)cc4)cc(=O)[nH]3)nc(C)c2c1", "max response": "-26.4% (inactive)"}, {"smiles": "O=C(NCc1ccco1)c1cccc2c1C(=O)c1ccc(N3CCC(Cc4ccccc4)CC3)cc1S2(=O)=O", "Potency": "23.1 µM (active)"}, {"smiles": "O=C(O)CSc1c2ccccc2cc2ccccc12", "max response": "-3.73% (inactive)"}, {"smiles": "O=C1NC(=Nc2ccc(O)cc2)S/C1=C/c1ccco1", "Potency": "8.86 µM (active)"}, {"smiles": "Cc1c(N=C2N=C(NC(=O)c3cccs3)c3ccccc32)c(=O)n(-c2ccccc2)n1C", "Potency": "12.5 µM (active)"}, {"smiles": "Cc1ccc2nc(NS(=O)(=O)c3ccc(Cl)cc3)c(Nc3ccc(C(=O)O)cc3)nc2c1", "max response": "2.4% (inactive)"}, {"smiles": "O=C1c2cccc3c([N+](=O)[O-])ccc(c23)C(=O)N1c1ccccn1", "max response": "54.4% (inactive)"}, {"smiles": "CN1/C(=C/C=C(/C#N)C(N)=O)C(C)(C)c2ccccc21", "Potency": "9.94 µM (active)"}, {"smiles": "O=C1c2cccc3c(N4CCCCC4)ccc(c23)C(=O)N1CCO", "Potency": "14 µM (active)"}, {"smiles": "COc1ccc(OC)c(NC(=O)c2sc3nc(Cc4ccccc4)cc(C(F)(F)F)c3c2N)c1", "Potency": "3.66 µM (active)"}, {"smiles": "Cc1cc(NC(=O)CSc2nc3c(C)cccc3cc2C#N)no1", "Potency": "4.11 µM (active)"}, {"smiles": "Cc1cc(C)c(C(=O)N(CCN(C)C)CC2CCCN(Cc3ccccc3F)C2)o1", "note": "(stereo unspecified)", "max response": "0.428% (inactive)"}, {"smiles": "CCN1C/C(=C/c2cccc([N+](=O)[O-])c2)C(=O)/C(=C/c2cccc([N+](=O)[O-])c2)C1", "Potency": "5.59 µM (active)"}, {"smiles": "CC(=O)c1cccc(-c2ccnc3c2CC(C(=O)NCc2ccc(F)c(F)c2)O3)c1", "note": "(stereo unspecified)", "Potency": "2.8 µM (active)"}, {"smiles": "COc1ccc2c(C)cc(SCC(=O)N(C)C3CCS(=O)(=O)C3)nc2c1", "note": "(stereo unspecified)", "Potency": "20.6 µM (active)"}, {"smiles": "CN(C)c1ccc(/C=C/c2ccnc3ccc(Br)cc23)cc1", "Potency": "2.06 µM (active)"}, {"smiles": "Cc1cccc(C(=O)Nc2nnc(C3=COCCO3)o2)c1", "max response": "-1.82% (inactive)"}, {"smiles": "O=c1[nH]c2ccccc2nc1/C=C(\\O)c1cccs1", "Potency": "4.61 µM (active)"}, {"smiles": "COc1ccc(C(=O)N/N=C/c2cc(Br)ccc2O)cc1OC", "max response": "-1.25% (inactive)"}, {"smiles": "COc1cc(/C=C2/SC(=Nc3ccc(O)cc3)NC2=O)ccc1O", "Potency": "14.6 µM (active)"}, {"smiles": "Cn1c(=S)c2[nH]c(SCCN3CCCC3)nc2n(C)c1=O", "max response": "14.3% (inactive)"}, {"smiles": "COc1ccc(OC)c(-c2cc(-c3cccnc3)nc(N)c2C#N)c1", "Potency": "5.59 µM (active)"}, {"smiles": "O=[N+]([O-])c1ccc(/C=C/C2=NN(c3ccccc3)C(c3ccco3)C2)o1", "note": "(stereo unspecified)", "Potency": "2.31 µM (active)"}, {"smiles": "COC(=O)c1ccc(Cl)cc1NC(=O)N1CC=C(c2c[nH]c3ccccc23)CC1", "Potency": "23.1 µM (active)"}, {"smiles": "COc1ccccc1CCC(=O)Nc1ccc2c(c1)c(=O)n(C)n2-c1cccs1", "Potency": "3.53 µM (active)"}, {"smiles": "CCC(=O)OCc1cnc(C)c2oc(=O)c(C(=O)Nc3ccccc3C(F)(F)F)cc12", "max response": "-2.09% (inactive)"}, {"smiles": "CCOC(=O)c1ccc(/C=C2/C=C(c3ccccc3)N(c3ccc(Cl)c(C(=O)O)c3)C2=O)cc1", "Potency": "20.6 µM (active)"}, {"smiles": "CC(=O)C1=C(C)NC(SCC(=O)c2ccc(Cl)cc2)=C(C#N)C1c1ccco1", "note": "(stereo unspecified)", "Potency": "16.4 µM (active)"}, {"smiles": "Cc1c(N2C(=O)/C(=C/c3ccc(N(C)C)cc3)N(C)C2=S)c(=O)n(-c2ccccc2)n1C", "Potency": "20.6 µM (active)"}, {"smiles": "COc1ccc(-c2n[nH]c3c2CN(C(=O)c2ccc(OC)c(OC)c2)CC3)cc1", "Potency": "9.94 µM (active)"}, {"smiles": "O=C(Nc1nc2ccccc2s1)c1ccc([N+](=O)[O-])o1", "max response": "-24.2% (inactive)"}, {"smiles": "CCOC(=O)Nc1cc2c(c(N)n1)N=C(c1ccccc1)CN2", "Potency": "0.058 µM (active)"}, {"smiles": "Cc1cc(C)n2nc(C(=O)N/N=C/c3c4ccccc4cc4ccccc34)nc2n1", "Potency": "15.8 µM (active)"}, {"smiles": "CCOC(=O)c1c(CN(CC)CC)n(-c2ccccc2)c2ccc(O)cc12", "max response": "2.24% (inactive)"}, {"smiles": "CC(=O)c1sc2nc(-c3cccs3)cc(C(F)(F)F)c2c1N", "Potency": "13 µM (active)"}, {"smiles": "COc1ccc(OCCCC(=O)N2CCN(S(=O)(=O)c3cccc(F)c3)CC2)cc1", "max response": "2.87% (inactive)"}, {"smiles": "COC(=O)/C(=C\\Nc1ccc(Cl)cc1Cl)NC(=O)c1ccc(OC)cc1", "Potency": "1.98 µM (active)"}, {"smiles": "COCCN(CCOC)Cc1c(O)ccc2c1O/C(=C\\c1ccc(C)o1)C2=O", "max response": "-11.8% (inactive)"}, {"smiles": "C/C(CCC(C)C)=N\\NC(=S)NCc1ccccc1", "max response": "-18.4% (inactive)"}, {"smiles": "COc1ccc(/C=C2/CSC/C(=C/c3ccc(OC)c(OC)c3)C2=O)cc1OC", "Potency": "5.59 µM (active)"}, {"smiles": "COc1ccc(C(=O)c2sc3nc4c(c(C(F)(F)F)c3c2N)CN(C(C)=O)CC4)cc1OC", "Potency": "18.4 µM (active)"}, {"smiles": "CCc1nnc(NC(=O)CSc2nnc(-c3ccccc3O)n2-c2ccc(C)cc2C)s1", "Potency": "6.27 µM (active)"}]}]}
